{
  "source": "the OligoGym collection",
  "data": [
    {"molecular_target": "BRD2", "test": "pooled miR-30 sensor sort-seq; sequence = guide strand", "conditions": "shRNA", "values": [
      {"sequence": "TACATCAGCAGCAAACTCCTGT", "sensor-assay potency score (higher = more potent)": 0.587},
      {"sequence": "TAAAATCTTGCATACACTCTGA", "sensor-assay potency score (higher = more potent)": -0.097},
      {"sequence": "TAATTTTGTGATAATCCGGTAG", "sensor-assay potency score (higher = more potent)": 0.162}
    ]},
    {"molecular_target": "BRMS1L", "test": "pooled miR-30 sensor sort-seq; sequence = guide strand", "conditions": "shRNA", "values": [
      {"sequence": "TTTGGTAACACTAATAAGGTAA", "sensor-assay potency score (higher = more potent)": -0.0586},
      {"sequence": "TAACATATCAATGAGATCTATT", "sensor-assay potency score (higher = more potent)": -0.518},
      {"sequence": "TTCTTTATAAAGTTGATCTTTG", "sensor-assay potency score (higher = more potent)": -0.111},
      {"sequence": "TTCAGATCTAGCACTGTGCAGA", "sensor-assay potency score (higher = more potent)": -0.0416},
      {"sequence": "TATAGCAACAGCTTTTCGCTCT", "sensor-assay potency score (higher = more potent)": 0.681},
      {"sequence": "TTCTTTACAGATTCTAAGCAGA", "sensor-assay potency score (higher = more potent)": -0.334},
      {"sequence": "TTGTAGTTTTGCATCCACCTGA", "sensor-assay potency score (higher = more potent)": 0.526},
      {"sequence": "TTCTTCTTCTTTCACAGTCTTC", "sensor-assay potency score (higher = more potent)": -0.927},
      {"sequence": "TGGACCTGAAACAACAACTGGC", "sensor-assay potency score (higher = more potent)": -0.0627},
      {"sequence": "TTCTGAGCTATCTCCATCCTCG", "sensor-assay potency score (higher = more potent)": -0.213},
      {"sequence": "TTCAAGAATATCAAGATCTTGT", "sensor-assay potency score (higher = more potent)": 0.566},
      {"sequence": "TTCACAGTCTTCATCATCCATT", "sensor-assay potency score (higher = more potent)": -0.228}
    ]},
    {"molecular_target": "BRP44L", "test": "pooled miR-30 sensor sort-seq; sequence = guide strand", "conditions": "shRNA", "values": [
      {"sequence": "TAACATTTTTAAACAGTGGGGA", "sensor-assay potency score (higher = more potent)": 0.282},
      {"sequence": "ATGAATGTCAAAGAATAGCAAC", "sensor-assay potency score (higher = more potent)": -1.23},
      {"sequence": "TCAAAGAATAGCAACAGAGGGC", "sensor-assay potency score (higher = more potent)": -0.477},
      {"sequence": "TTCGGACATAGTCCGCCGCTTT", "sensor-assay potency score (higher = more potent)": -1.36},
      {"sequence": "TTTTTCATTAAGTAAATTCTAA", "sensor-assay potency score (higher = more potent)": -0.748},
      {"sequence": "TCGTGTTTGATAAGCCGCCCTC", "sensor-assay potency score (higher = more potent)": -0.468},
      {"sequence": "TTTGATAAGCCGCCCTCCCTGG", "sensor-assay potency score (higher = more potent)": -0.467},
      {"sequence": "TAGTCCCGGAAATCCTTGCTTC", "sensor-assay potency score (higher = more potent)": -0.727},
      {"sequence": "TTGCTTCGGACATAGTCCGCCG", "sensor-assay potency score (higher = more potent)": -0.944},
      {"sequence": "TTTTGAGCTACTCTTTATGGAA", "sensor-assay potency score (higher = more potent)": -0.685},
      {"sequence": "TTAATTGCATATTTTGAGCTAC", "sensor-assay potency score (higher = more potent)": -0.357},
      {"sequence": "TACCTTGTAGGCAAATCTCATG", "sensor-assay potency score (higher = more potent)": -1.15}
    ]},
    {"molecular_target": "BST2", "test": "pooled miR-30 sensor sort-seq; sequence = guide strand", "conditions": "shRNA", "values": [
      {"sequence": "TACAGCGCTTATCCCCGTCTTC", "sensor-assay potency score (higher = more potent)": -1.34},
      {"sequence": "TCGCTGTTGGCCTTGATGGTGA", "sensor-assay potency score (higher = more potent)": -1.17},
      {"sequence": "TCTCACGCTTAAGACCTGGTTT", "sensor-assay potency score (higher = more potent)": -0.474},
      {"sequence": "TTGTCCGCGATTCTCACGCTTA", "sensor-assay potency score (higher = more potent)": -0.717},
      {"sequence": "TAATGTAGTGATCTCTCCCTCA", "sensor-assay potency score (higher = more potent)": 0.239},
      {"sequence": "TGGTTTTCTCTTCTCAGTCGCT", "sensor-assay potency score (higher = more potent)": -0.752},
      {"sequence": "ATTAGGGCCATCACAGTGTGGT", "sensor-assay potency score (higher = more potent)": -0.491},
      {"sequence": "TTCTTGTCCGCGATTCTCACGC", "sensor-assay potency score (higher = more potent)": -0.275},
      {"sequence": "TACTTCTTGTCCGCGATTCTCA", "sensor-assay potency score (higher = more potent)": -0.543},
      {"sequence": "TGAAGCTTATGGTTTAATGTAG", "sensor-assay potency score (higher = more potent)": -0.303},
      {"sequence": "TTAATGTAGTGATCTCTCCCTC", "sensor-assay potency score (higher = more potent)": -0.16},
      {"sequence": "ATGTAGTGATCTCTCCCTCAAG", "sensor-assay potency score (higher = more potent)": -1.69},
      {"sequence": "TCAAGCTCCTCCACTTTCTTTT", "sensor-assay potency score (higher = more potent)": -0.76}
    ]}
  ]
}
